# Inconclusive results are not listed. The source made the active and inactive calls. Unless noted, the call rests on the fitted dose curve; in most records, active means well fitted cell-killing curve with a large enough effect; inconclusive means small, poorly fitted or top-dose-only effect, or effect the other way; inactive means no such curve, though single readings can be large or run the other way.
# Legend:
# [1] = Quantitative High-Throughput drug screen in 47 multiple myeloma cell lines against the NCATS MIPE library collection: VP6_DJ cell viability assay (AID 1919867); further: nearly all actives have a fitted effect of over 40% in size; further: potency means the concentration at half of the fitted maximal effect
# Outline: (§1)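 MIPE 4.0 approved/investigational drugs; 500 cells/well; 48 h 37 °C humidified 5% CO2; CTG luminescence readout; DMSO = 100%, media = 0% viability.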
# [2] = Quantitative High-Throughput drug screen in 47 multiple myeloma cell lines against the NCATS MIPE library collection: UTMC2_PLB cell viability assay (AID 1919868); further: nearly all actives have a fitted effect of over 55% in size; further: potency means the concentration at half of the fitted maximal effect
# Outline: as §1
# [3] = Quantitative High-Throughput drug screen in 47 multiple myeloma cell lines against the NCATS MIPE library collection: KMS11_JCRBsus cell viability assay (AID 1919873); further: nearly all actives have a fitted effect of over 50% in size; further: potency means the concentration at half of the fitted maximal effect
# Outline: as §1
# [4] = Quantitative High-Throughput drug screen in 47 multiple myeloma cell lines against the NCATS MIPE library collection: KMS28BM_JCRB cell viability assay (AID 1919874); further: nearly all actives have a fitted effect of over 35% in size; further: potency means the concentration at half of the fitted maximal effect
# Outline: as §1
# [5] = Quantitative High-Throughput drug screen in 47 multiple myeloma cell lines against the NCATS MIPE library collection: PCM6_Riken cell viability assay (AID 1919870); further: nearly all actives have a fitted effect of over 30% in size; further: potency means the concentration at half of the fitted maximal effect
# Outline: as §1
# [6] = Quantitative High-Throughput drug screen in 47 multiple myeloma cell lines against the NCATS MIPE library collection: OPM2_DSMZ cell viability assay (AID 1919872); further: nearly all actives have a fitted effect of over 30% in size; further: potency means the concentration at half of the fitted maximal effect
# Outline: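 Approved and investigational drugs from MIPE 4.0 were added by pin tool to 500 cells per well. After 48 hours at 37C, ATP-based CellTiter-Glo luminescence indicated remaining viability.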
# [7] = qHTS drug screen for cell cycle checkpoint inhibitors in PARPi-resistant BRCA-mutant ovarian cancer cell lines. (AID 1963452; calls by dose curve); conditions: PEO1/OlaR viability, CellTiter-Glo luminescence, 96 h, stronger effect = lower value
# Outline: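 PEO1, PEO4 and PEO1/OlaR ovarian cancer cells, 600 per well, exposed 96 h at 37C to a dilution series. Viability read by CellTiter-Glo luminescence, normalized to DMSO and empty wells; activity summarized as Z-AUC.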
# [8] = Quantitative High-Throughput drug screen in 47 multiple myeloma cell lines against the NCATS MIPE library collection: PE2_PLB cell viability assay (AID 1919869); further: nearly all actives have a fitted effect of over 35% in size; further: potency means the concentration at half of the fitted maximal effect
# Outline: as §1
# [9] = Quantitative High-Throughput drug screen in 47 multiple myeloma cell lines against the NCATS MIPE library collection: RPMI8226_ATCC cell viability assay (AID 1919871); further: nearly all actives have a fitted effect of over 30% in size; further: potency means the concentration at half of the fitted maximal effect
# Outline: as §1
# [10] = measured here: PEO1 parental Z-AUC
Compound,Potency [1],Potency [2],Potency [3],Potency [4],Potency [5],Potency [6],Z-AUC [7],"Z-AUC [7, 10]",Z-AUC ([7]; measured here: PEO4 Z-AUC),Potency [8],Potency [9]
CN1CCN2c3ccccc3Cc3ccccc3C2C1 (stereo unspecified),3.72 µM (active),inactive,23.5 µM (active),23.5 µM (active),,,,,,,
Clc1ccc2nsnc2c1NC1=NCCN1,inactive,inactive,inactive,inactive,inactive,inactive,1.68 (inactive),1.11,1.24,,
CNCCCC12CCC(c3ccccc31)c1ccccc12,20.9 µM (active),,9.35 µM (active),16.6 µM (active),23.5 µM (active),23.5 µM (active),-0.42 (inactive),0.397,0.261,23.5 µM (active),20.9 µM (active)
CC(C(=O)O)c1cccc(C(=O)c2ccccc2)c1 (stereo unspecified),14.8 µM (active),,inactive,inactive,16.6 µM (active),inactive,0.0263 (inactive),0.275,0.507,23.5 µM (active),inactive
CN1CCC(=C2c3ccccc3CC(=O)c3sccc32)CC1,9.35 µM (active),10.5 µM (active),inactive,,14.8 µM (active),,1.25 (inactive),1.46,0.927,11.8 µM (active),inactive
CC#C[C@]1(O)CC[C@H]2[C@@H]3CCC4=CC(=O)CCC4=C3[C@@H](c3ccc(N(C)C)cc3)C[C@@]21C,0.833 µM (active),0.418 µM (active),7.43 µM (active),7.43 µM (active),0.743 µM (active),1.18 µM (active),1.15 (inactive),0.225,0.142,,3.72 µM (active)
NC12CC3CC(CC(C3)C1)C2,3.32 µM (active),8.33 µM (active),16.6 µM (active),,3.32 µM (active),inactive,0.0042 (inactive),0.0418,0.463,,0.833 µM (active)
COc1cc2c(c(OC)c1OC)-c1ccc(OC)c(=O)cc1[C@@H](NC(C)=O)CC2,inactive,inactive,inactive,,inactive,inactive,-0.869 (inactive),-1.12,-1.62,,
CS(=O)(=O)CCNCc1ccc(-c2ccc3ncnc(Nc4ccc(OCc5cccc(F)c5)c(Cl)c4)c3c2)o1,1.66 µM (active),1.18 µM (active),20.9 µM (active),,1.18 µM (active),16.6 µM (active),0.292 (inactive),0.248,0.473,,26.4 µM (active)
O=C1Cc2cc(CCN3CCN(c4nsc5ccccc45)CC3)c(Cl)cc2N1,16.6 µM (active),20.9 µM (active),,23.5 µM (active),18.7 µM (active),,,,,18.7 µM (active),20.9 µM (active)
O=c1c(-c2ccc(O)cc2)coc2cc(O)cc(O)c12,5.9 µM (active),,,inactive,7.43 µM (active),inactive,0.848 (inactive),0.793,-0.435,inactive,20.9 µM (active)
OCCN1CCN(CCCN2c3ccccc3Sc3ccc(C(F)(F)F)cc32)CC1,16.6 µM (active),,13.2 µM (active),23.5 µM (active),23.5 µM (active),inactive,0.453 (inactive),0.459,0.195,20.9 µM (active),16.6 µM (active)
CN1CCC(=C2c3ccccc3C=Cc3ccccc32)CC1,16.6 µM (active),13.2 µM (active),,,18.7 µM (active),inactive,0.372 (inactive),0.535,0.739,23.5 µM (active),
CC(=O)OCC(CCn1cnc2cnc(N)nc21)COC(C)=O,inactive,inactive,inactive,inactive,inactive,inactive,1.18 (inactive),1.12,1.62,,inactive
CCN1CCCC1CNC(=O)c1cc(S(=O)(=O)CC)c(N)cc1OC (stereo unspecified),inactive,inactive,inactive,inactive,inactive,inactive,1.05 (inactive),0.594,0.466,inactive,inactive
COc1cc2nc(N3CCN(C(=O)c4ccco4)CC3)nc(N)c2cc1OC,10.5 µM (active),11.8 µM (active),13.2 µM (active),10.5 µM (active),7.43 µM (active),,,,,10.5 µM (active),
Cc1cc(C(C)(C)C)c(O)c(C)c1CC1=NCCN1,inactive,,inactive,inactive,inactive,inactive,1.21 (inactive),0.68,0.695,inactive,
COc1ccc2c(c1)c(CC(=O)O)c(C)n2C(=O)c1ccc(Cl)cc1,20.9 µM (active),,inactive,inactive,,inactive,0.8 (inactive),0.391,0.536,inactive,inactive
CN(C)CCCN1c2ccccc2CCc2ccc(Cl)cc21,0.935 µM (active),0.833 µM (active),20.9 µM (active),20.9 µM (active),0.469 µM (active),,-0.0245 (inactive),-0.498,-0.622,2.64 µM (active),16.6 µM (active)

# From PubChem BioAssay (NCATS)
